This is part of a sample that, as a whole, favours compounds with a hit. Of some 83,000 tested, about 20% had one in any assay.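 Compound tested at a single concentration for 48 hours in 96-well plates; a percent growth value below 10 was scored as active.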 Values without a mark were called inactive. Activity calls are given as the source filed them.
Key:
Test in all cases: NCI-60 one-dose screen, 48 h (100 = growth as untreated, 0 = no growth, -100 = all killed)
Details in all cases: 10 µM unless noted
[1] = system: NCI-H23 lung
[2] = system: NCI-H226 lung
[3] = system: NCI-H322M lung
[4] = system: HOP-62 NSCLC
[5] = system: NCI-H460 lung
[6] = system: HOP-92 NSCLC
[7] = system: NCI-H522 lung
[8] = system: A549/ATCC NSCLC
[9] = system: 786-0 renal
[10] = system: COLO 205 colon
[11] = system: DU-145 prostate
[12] = system: K-562 leukemia
[13] = system: MALME-3M melanoma
[14] = system: MDA-MB-231 breast
[15] = system: RXF 393 renal
[16] = system: SF-268 CNS
[17] = system: SF-295 CNS
[18] = system: SF-539 CNS
[19] = system: UACC-257 melanoma
[20] = system: M14 melanoma

SMILES	growth [1]	growth [2]	growth [3]	growth [4]	growth [5]	growth [6]	growth [7]	growth [8]	growth [9]	growth [10]	growth [11]	growth [12]	growth [13]	growth [14]	growth [15]	growth [16]	growth [17]	growth [18]	growth [19]	growth [20]
Nc1ccc(NC(=O)c2ccccc2)c2c1C(=O)c1ccccc1C2=O	96.1%	89.5%	99.1%	107%	104%	80.2%	111%	97%	103%	109%	98.5%	105%	89.5%	94.7%	106%	99.3%	105%	103%	88.8%	–
CC(=O)O.CC(=O)O.O.[Fe]	106%	101%	111%	103%	107%	99.8%	90%	99.1%	112%	101%	105%	139%	91.5%	99.2%	110%	95.1%	127%	103%	103%	106%
CCN(CC)c1ccc2cc(C(Nc3ccc(C)cc3)c3nnnn3C(C)(C)C)c(=O)oc2c1 (stereo not drawn)	95.1%	85%	103%	103%	91.9%	81%	82.8%	85.4%	96%	110%	105%	87.5%	105%	84.5%	87.3%	92.6%	102%	103%	104%	–
N#CC1C(=O)NC(c2ccccc2[N+](=O)[O-])c2sc3c(F)cccc3c21 (stereo not drawn)	68.9%	-14.9% (active)	67.2%	33.8%	2.01% (active)	82.7%	88.6%	47.2%	90%	70.1%	89.9%	35.9%	74.7%	75.6%	69.9%	86.7%	20.8%	85.7%	-37.3% (active)	–
Brc1ccc2c(c1)CN(C1CCCCC1)CO2	96.9%	91.3%	124%	100%	102%	89.3%	108%	110%	117%	116%	111%	89.7%	115%	102%	107%	96.4%	104%	98.2%	120%	–
O=C1NC(=O)c2cc([N+](=O)[O-])cc3cccc1c23	97.6%	106%	89%	121%	98.5%	80.2%	77.5%	89.7%	98.6%	105%	106%	131%	107%	100%	98.2%	98%	114%	105%	76.7%	–
CCOC(=O)C1=C(C(=O)c2ccc(Br)cc2)C(c2ccc(Br)cc2)NC(=S)N1 (stereo not drawn)	98%	94.9%	97.3%	88.4%	101%	96.3%	95.9%	100%	106%	118%	113%	106%	107%	109%	109%	98.6%	102%	99.5%	109%	–
NC(=O)c1cccc(-c2ccc(S(=O)(=O)Nc3ccc4c(c3)N(C(=O)C3CC3)CCC4)cc2)c1	48%	63.7%	70%	38.4%	17.1%	33.7%	7.75% (active)	50.8%	100%	43.6%	76.3%	25.6%	39.1%	46.2%	47.7%	48.8%	18%	26.3%	46.2%	–
Fc1cc2[nH]ncc2c2c3c(c(-c4cn[nH]c4)nc12)CCCC3	-14.5% (active)	1.53% (active)	2.77% (active)	-10.6% (active)	1.29% (active)	-7.43% (active)	-9.92% (active)	1.75% (active)	12.1%	-43.8% (active)	7.37% (active)	15.4%	-14.8% (active)	3.56% (active)	-56% (active)	3.1% (active)	9.21% (active)	-30.7% (active)	-22.2% (active)	1.03% (active)
N#C/C(=C(/O)CCCO)c1nc2ccccc2c(=O)[nH]1	91.2%	93.7%	105%	99%	111%	84.9%	95%	95.3%	102%	130%	102%	102%	90.3%	98.5%	87.5%	112%	150%	97.2%	93.9%	105%
CCn1cc(-c2ccnc(NCCNS(=O)(=O)c3cccc4ccccc34)c2)c(-c2cccc(O)c2)n1	100%	94.2%	98.9%	113%	102%	79.8%	105%	103%	92.3%	112%	97.9%	75.7%	109%	108%	92.9%	94.7%	101%	104%	109%	103%
Cc1c(Cn2cc(COc3ccc(Br)cc3)nn2)c(C)c(Cn2cc(COc3ccc(Br)cc3)nn2)c(C)c1Cn1cc(COc2ccc(Br)cc2)nn1	98.7%	88.2%	108%	84%	102%	93.7%	-30.4% (active)	83.4%	95.2%	84.6%	104%	103%	89.1%	89.7%	102%	97%	89.6%	96%	80.2%	97.7%
CC(C)OC(=O)Nc1cc(F)c(F)cc1F	99%	98%	96.3%	99.8%	104%	102%	97.8%	97.8%	107%	113%	110%	111%	89.9%	103%	104%	101%	102%	96.2%	94.8%	93.7%
O=C(NCCCNC(=O)OCc1ccc2cccc(O)c2n1)OCc1ccc2cccc(O)c2n1	70%	71.1%	59.4%	32.1%	26.1%	33.9%	18.4%	47.5%	60.1%	29.6%	28.7%	14.1%	72.3%	70%	0.757% (active)	54%	38.7%	35.1%	53.9%	38.9%
CSc1nc2c(c(=O)n1C)C1(C(=O)N(Cc3ccccc3)c3ccccc31)c1c(nc(SC)n(C)c1=O)N2	92.9%	74.3%	95.5%	84%	87.2%	93.2%	73.9%	68.5%	113%	105%	92.7%	89.8%	94%	77.6%	88.3%	97.2%	85.3%	106%	75.1%	99.7%

Source: PubChem BioAssay (NCI)
